Results on eight molecules are retold here after PubChem BioAssay (EPA / NIEHS).

Common to all, as to conditions: mRNA level, 48 h; actives raise or lower the signal
Read-out in test [1]: Cyclin D1 (CCND1), CCND1 (gene 595)
The experiment in a line: LTEA_HepaRG_CCND1: Life Technologies and Expression Analysis (LTEA) Assay for Cyclin D1 (CCND1) using HepaRG (AID 2283451).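 For AC50: differentiated human HepaRG liver cells in serum-free induction medium; TaqMan qRT-PCR transcript level normalised to ACTB GAPDH and POLR2A housekeeping genes.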 The method, boiled down: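 HepaRG plated 48 h, medium switched to serum-free induction medium, chemicals added in duplicate (top 100 uM, half-log steps, 0.5% DMSO) for 48 h, cells lysed, RNA measured by TaqMan qRT-PCR.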

Read-out in test [2]: flavin-containing dimethylaniline monooxygenases 3 (FMO3), FMO3 (gene 2328)
The test is described as follows: LTEA_HepaRG_FMO3: Life Technologies and Expression Analysis (LTEA) Assay for flavin-containing dimethylaniline monooxygenases 3 (FMO3) using HepaRG (AID 2283453).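 For AC50: differentiated human HepaRG liver cells in serum-free induction medium.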 The method, boiled down:
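FMO3 transcript quantified by TaqMan qRT-PCR against three housekeeping genes after 48 h chemical exposure of HepaRG cells. Eight-point half-log series, top 100 uM, 0.5% DMSO vehicle; phenobarbital 1mM induction control; up- or down-regulation fitted.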

Read-out in test [3]: Cytochrome P450 (CYP1A1), CYP1A1 (gene 1543)
The experiment in a line: LTEA_HepaRG_CYP1A1: Life Technologies and Expression Analysis (LTEA) Assay for Cytochrome P450 (CYP1A1) using HepaRG (AID 2283454). The method, boiled down: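 HepaRG, 48 h post-plating switched to serum-free induction medium; 8-pt conc-response (top 100 uM, half-log, 0.5% DMSO), duplicates, 48 h. Lysis in RLT, TaqMan qRT-PCR for CYP1A1; gain or loss vs DMSO.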

Read-out in test [4]: CFLAR gene, CFLAR (gene 8837)
The test is described as follows: LTEA_HepaRG_CFLAR: Life Technologies and Expression Analysis (LTEA) Assay for CFLAR gene using HepaRG (AID 2283455). Put shortly: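 Transcript level by qRT-PCR (normalized to ACTB, GAPDH and POLR2A) after 48 h chemical exposure of HepaRG cells, top concentration 100 uM with half-log steps, 0.5% DMSO vehicle, duplicates; fitted bidirectionally against DMSO baseline.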

Read-out in test [5]: growth arrest and DNA damage 45 (GADD45A), GADD45A (gene 1647)
The test is described as follows: LTEA_HepaRG_GADD45A: Life Technologies and Expression Analysis (LTEA) Assay for growth arrest and DNA damage 45 (GADD45A) using HepaRG (AID 2283458). The method, boiled down:
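Transcript induction or loss, quantified by TaqMan qRT-PCR against three housekeeping genes, is the read-out. HepaRG cells received chemicals for 48 h across eight half-log concentrations from 100 uM in 0.5% DMSO; gain and loss fitted relative to DMSO.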

Read-out in test [6]: Forkhead box O3 (FOXO3), FOXO3 (gene 2309)
The experiment in a line: LTEA_HepaRG_FOXO3: Life Technologies and Expression Analysis (LTEA) Assay for Forkhead box O3 (FOXO3) using HepaRG (AID 2283459). Put shortly:
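FOXO3 transcript measured by qRT-PCR (normalized to ACTB, GAPDH, POLR2A) after 48 h exposure of HepaRG cells in serum-free induction medium. Duplicates, eight half-log concentrations up to 100 uM, 0.5% DMSO; gain or loss fitted against DMSO.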

Read-out in test [7]: ABC Transporter (ABCC3), ABCC3 (gene 8714)
The experiment in a line: LTEA_HepaRG_ABCC3: Life Technologies and Expression Analysis (LTEA) Assay for ABC Transporter (ABCC3) using HepaRG (AID 2283462). The method, boiled down:
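Human HepaRG, 48 h dosing, 8-pt half-log series from 100 uM, 0.5% DMSO vehicle, duplicates. ABCC3 mRNA by TaqMan qRT-PCR, housekeeping-normalized; bidirectional curve fit vs DMSO.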

Read-out in test [8]: ABC Transporter (ABCB11), ABCB11 (gene 8647)
The test is described as follows: LTEA_HepaRG_ABCB11: Life Technologies and Expression Analysis (LTEA) Assay for ABC Transporter (ABCB11) using HepaRG (AID 2283463). Put shortly:
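ABCB11 transcript levels quantified by TaqMan qRT-PCR against three housekeeping genes after 48 h chemical exposure of HepaRG cultures. Concentrations up to 100 uM in half-log steps, 0.5% DMSO vehicle; both induction and suppression scored.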

Read-out in test [9]: ABC Transporter (ABCC2), ABCC2 (gene 1244)
The test is described as follows: LTEA_HepaRG_ABCC2: Life Technologies and Expression Analysis (LTEA) Assay for ABC Transporter (ABCC2) using HepaRG (AID 2283464). Put shortly:
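HepaRG, 48 h post-plating; serum-free induction medium; cpd 8-pt, 100 uM top, half-log, 0.5% DMSO, duplicate, 48 h. Readout: ABCC2 mRNA by qRT-PCR, norm. ACTB/GAPDH/POLR2A. Bidirectional fit vs DMSO baseline.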

Read-out in test [10]: Broad substrate specificity ATP-binding cassette transporter ABCG2 (Homo sapiens) (UniProt Q9UNQ0)
The test is described as follows: LTEA_HepaRG_ABCG2: Life Technologies and Expression Analysis (LTEA) Assay for ABC Transporter (ABCG2) using HepaRG (AID 2283465). The method, boiled down:
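ABCG2 transcript was quantified by TaqMan qRT-PCR against three housekeeping genes in HepaRG cells. Cells were treated in duplicate for 48 h across an 8-point half-log series up to 100 uM, with 0.5% DMSO vehicle. Gain or loss versus DMSO was fit.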

Read-out in test [11]: Peroxisomal acyl-coenzyme A oxidase 1 (ACOX1) gene, ACOX1 (gene 51)
The experiment in a line: LTEA_HepaRG_ACOX1: Life Technologies and Expression Analysis (LTEA) Assay for Peroxisomal acyl-coenzyme A oxidase 1 (ACOX1) gene using HepaRG (AID 2283467). Put shortly: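 ACOX1 transcript levels were quantified by TaqMan qRT-PCR against three housekeeping genes after 48 h chemical exposure of differentiated human HepaRG cells. Exposure used eight half-log steps topping at 100 uM, 0.5% DMSO vehicle, in duplicate. Bidirectional curve fits were made relative to DMSO.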

Read-out in test [12]: Alkaline Phosphatase, Placental (ALPP) gene, ALPP (gene 250)
The experiment in a line: LTEA_HepaRG_ALPP: Life Technologies and Expression Analysis (LTEA) Assay for Alkaline Phosphatase, Placental (ALPP) gene using HepaRG (AID 2283468). The method, boiled down:
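HepaRG, 48 h plating then 48 h dosing, serum-free induction medium, 0.5% DMSO. 8 conc, half-log, max 100 uM, duplicates. Endpoint: ALPP transcript by qRT-PCR, housekeeping-normalized; gain or loss fitted vs DMSO.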

Read-out in test [13]: Bcl-2 (BAD) gene, BAD (gene 572)
The test is described as follows: LTEA_HepaRG_BAD: Life Technologies and Expression Analysis (LTEA) Assay for Bcl-2 (BAD) gene using HepaRG (AID 2283469). Put shortly: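 Read-out: qRT-PCR of BAD mRNA, normalized to three housekeeping genes. Human HepaRG cultures got 48 h chemical exposure in 0.5% DMSO, duplicate eight-point half-log series topping at 100 uM. Gain or loss of signal fitted versus DMSO vehicle.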

Read-out in test [14]: Forkhead box O1 (FOXO1), FOXO1 (gene 2308)
The test is described as follows: LTEA_HepaRG_FOXO1: Life Technologies and Expression Analysis (LTEA) Assay for Forkhead box O1 (FOXO1) using HepaRG (AID 2283456). Put shortly:
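FOXO1 transcript quantified by qRT-PCR after 48 h chemical exposure (top 100 uM, half-log steps, 0.5% DMSO) of HepaRG cells, housekeeping-normalized (ACTB/GAPDH/POLR2A). Changes fitted in both directions relative to vehicle.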

Read-out in test [15]: growth arrest and DNA damage 45 (GADD45B), GADD45B (gene 4616)
The experiment in a line: LTEA_HepaRG_GADD45B: Life Technologies and Expression Analysis (LTEA) Assay for growth arrest and DNA damage 45 (GADD45B) using HepaRG (AID 2283461). The method, boiled down:
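HepaRG, ~100,000 cells/well, 48 h plating; serum-free induction medium; cpd 100 uM top, half-log x8, 0.5% DMSO, duplicate, 48 h; lysis in RLT, RNA isolation, qRT-PCR; norm ACTB/GAPDH/POLR2A; bidirectional fit vs DMSO.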

Read-out in test [16]: ABC Transporter (ABCB1), ABCB1 (gene 5243)
The test is described as follows: LTEA_HepaRG_ABCB1: Life Technologies and Expression Analysis (LTEA) Assay for ABC Transporter (ABCB1) using HepaRG (AID 2283460). The method, boiled down: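 ABCB1 transcript level measured by TaqMan qRT-PCR against three housekeeping genes after 48 h chemical exposure of differentiated HepaRG cells. Top concentration 100 uM, half-log steps, eight points, 0.5% DMSO vehicle; bidirectional fit relative to DMSO.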

Read-out in test [17]: catalase (CAT), CAT (gene 847)
The test is described as follows: LTEA_HepaRG_CAT: Life Technologies and Expression Analysis (LTEA) Assay for catalase (CAT) using HepaRG (AID 2283452). The method, boiled down: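 Expression of CAT was quantified by TaqMan qRT-PCR with ACTB/GAPDH/POLR2A normalization after 48 h chemical exposure of HepaRG. Eight-point half-log series, top 100 uM, in 0.5% DMSO; gain or loss fitted against vehicle.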

Read-out in test [18]: ATP-citrate lyase (ACLY), ACLY (gene 47)
The experiment in a line: LTEA_HepaRG_ACLY: Life Technologies and Expression Analysis (LTEA) Assay for ATP-citrate lyase (ACLY) using HepaRG (AID 2283466). Put shortly:
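ACLY mRNA quantified by qRT-PCR on Fluidigm arrays against three housekeeping genes, after 48 h chemical treatment of HepaRG cells (top concentration 100 uM, half-log steps, 0.5% DMSO vehicle). Up- or down-regulation fitted relative to DMSO.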

The AC50 is the concentration giving half of the maximal activity seen.

Activity calls are given as the source filed them. Rule for the calls: active = hit-call score of the fitted dose curve at least 0.9, where 1 is the maximum; inactive = score below 0.9.

Broad substrate specificity ATP-binding cassette transporter ABCG2 (Homo sapiens), sequence (Q9UNQ0 whole entry, looked up): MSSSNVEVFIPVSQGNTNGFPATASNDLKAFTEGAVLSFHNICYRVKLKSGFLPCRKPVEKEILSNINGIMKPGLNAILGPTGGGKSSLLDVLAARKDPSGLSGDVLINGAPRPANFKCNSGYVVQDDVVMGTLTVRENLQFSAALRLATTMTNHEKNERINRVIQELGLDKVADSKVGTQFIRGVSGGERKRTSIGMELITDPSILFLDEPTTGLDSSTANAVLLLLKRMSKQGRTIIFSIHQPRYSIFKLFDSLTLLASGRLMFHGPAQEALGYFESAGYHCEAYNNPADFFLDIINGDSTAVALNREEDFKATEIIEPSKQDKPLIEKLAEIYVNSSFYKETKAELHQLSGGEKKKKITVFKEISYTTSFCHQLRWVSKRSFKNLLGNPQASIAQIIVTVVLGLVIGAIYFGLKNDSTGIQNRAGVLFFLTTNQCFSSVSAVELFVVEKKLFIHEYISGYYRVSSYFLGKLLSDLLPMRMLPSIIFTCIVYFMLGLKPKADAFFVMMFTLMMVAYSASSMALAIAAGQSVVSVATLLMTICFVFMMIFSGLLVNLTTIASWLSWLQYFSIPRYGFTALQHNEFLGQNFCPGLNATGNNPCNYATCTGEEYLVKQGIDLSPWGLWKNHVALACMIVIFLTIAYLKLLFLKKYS

Regarding `COCC(=O)N(c1c(C)cccc1C)C(C)C(=O)OC` (stereo not drawn), the molecule was called inactive in test [1], in test [2], in test [3], in test [4], in test [5] and in test [6]. The molecule was classed as inactive in test [7], in test [8], in [9], in [10], in [11] and in [12]. In [13], the outcome was inactive.
Consider `Nc1c(Cl)c(F)nc(OCC(=O)O)c1Cl`, for which the molecule was classed as inactive in test [1], in test [2], in test [3], in test [4], in test [14] and in test [5]. Further, the result in test [6], in [15], in [7], in [8], in [9] and in [10] was inactive. For the same molecule, the outcome in test [11], in test [12] and in test [13] was inactive.
Take `CCC(C)n1c(=O)[nH]c(C)c(Br)c1=O` (stereo not drawn): the AC50 is 27.6 µM (active) in test [1]; 29 µM (active) in [2]; 5.11 µM (active) in [3]; 14.3 µM (active) in [6]; 30 µM (active) in [8]; 21.6 µM (active) in [11]. In addition, the call in [4], in test [5], in test [16], in test [7], in [9] and in test [10] was inactive. The call in test [12] and in test [13] was inactive.
For `O=C(Nc1ccccc1-c1ccc(Cl)cc1)c1cccnc1Cl`, the call in test [1], in test [17], in test [2], in test [4], in [5] and in test [6] was inactive. Moreover, the outcome in test [16], in test [7], in test [9], in [10], in test [18] and in [11] was inactive. The result in [12] and in test [13] was inactive. The AC50 in [3] was 52.5 µM (active); in test [8], 0.921 µM (active).
Turning to `CC(C)NC(=O)N1CC(=O)N(c2cc(Cl)cc(Cl)c2)C1=O`, the AC50 in [1] is 23.8 µM (active); in test [2], 17 µM (active); in test [3], 5.2 µM (active); in test [4] it was 20.2 µM (active); in test [6], 7.56 µM (active); in [15], 26.3 µM (active). The AC50 in [10] is 15 µM (active); in [11], 14.4 µM (active). Also, the molecule was called inactive in [5], in test [7], in test [8], in test [9], in test [18] and in test [12]. Further, the outcome in [13] was inactive.
For `CCN(CC)c1nc(C)cc(OP(=S)(OC)OC)n1`, the outcome in [1], in test [2], in test [4], in test [5], in test [6] and in test [16] was inactive. Also, the result in test [15], in test [7], in test [8], in test [10], in [11] and in [12] was inactive. Also, the outcome in [13] was inactive. Further, the AC50 was 31.1 µM (active) in test [3] and 19.9 µM (active) in test [9].
Consider `CCCCC(C#N)(Cn1cncn1)c1ccc(Cl)cc1` (stereo not drawn), for which the outcome in [1], in test [17], in test [2], in test [4], in [5] and in test [6] was inactive. Besides, the result in [15], in test [7], in test [9], in test [11], in [12] and in test [13] was inactive. The AC50 in test [3] is 27.1 µM (active); in [8], 91.7 µM (active); in test [10] it was 4.77 µM (active).
On to `CC1(C)C(C(=O)OC(C#N)c2cccc(Oc3ccccc3)c2)C1(C)C` (stereo not drawn), for which the outcome in test [1], in [17], in test [2], in test [4], in test [5] and in test [6] was inactive. In addition, the outcome in test [16], in test [7], in [8], in test [9], in test [10] and in [11] was inactive. The molecule was called inactive in test [12] and in test [13]. The AC50 in test [3] was 50 µM (active).
